From PubChem BioAssay (Tox21)
Records with an inconclusive call do not appear. Active and inactive are the calls of the source. Calls follow the shape of the dose curve; as a rule, active = well fitted inhibition curve with a large enough effect in the signal ratio in the repeat runs, with a control signal flat; inconclusive = weak or mixed curves, or effect the other way; inactive = flat fitted curve, though single readings scatter; the % refers to the signal ratio.

Target: D(2) dopamine receptor (Homo sapiens) (UniProt P14416)
Assay: Dopamine D2 receptor (DRD2) small molecule antagonists, cell-based qHTS assay (AID 1963595)
Conditions: HEK293-DRD2 cAMP HTRF antagonist mode; series mostly up to 92.4 µM; activity change, negative = inhibition: at the top concentration
Description: National Center for Advancing Translational Sciences [NCATS]
Division of Preclinical Innovation [DPI]
U.S. Environmental Protection Agency [EPA]
National Institutes of Environmental Health Sciences [NIEHS]
National Toxicology Program [NTP]
U.S. Food and Drug Administration [FDA]
DRD2 is the D2 subtype of the dopamine receptor, which is coupled to Gi subtype of G protein-coupled receptor. This G protein-coupled receptor inhibits adenylyl cyclase activity. The DRD2-HEK293 cell line stably expressing D2 dopamine receptor can be used for screening agonists and antagonists of interactions between D2 and its ligands. The Hek293-DRD2 cAMP assay is based on HTRF technology. It measures changes of cAMP accumulation in response to Gi coupled GPCR activation or inhibition.
Tox21 Assay Protocol Summary:
DRD2-Hek293 cells were dispensed at 600 cells/3uL/well in 1536-well white plates using a Multidrop Dispenser. After the assay plates were incubated at a 37 C/5% CO2 incubator for 24 h, 1 uL of Ro20-1724 at final concentration of 0.1 mM was transferred to the assay plate by a Flying Reagent Dispenser. Following Ro20-1724 addition, 23 nL of compound dissolved in DMSO, positive controls or DMSO only was added to the assay plates via Wako pintool station. The assay plates were incubated at room temperature for 10 min. Next, 1 uL of mixture of NKH477 (final concentration at 200 nM) and quinpirole (final concentration at 12 nM) was added into the plates. After the assay plates were incubated at room temperature for an additional 30 min, 2.5 ul/well of cAMP-d2 and 2.5 ul/well of anti-cAMP-cryptate were added respectively into the assay plates using a Flying Reagent Dispenser. The plates were incubated at room temperature for 1 h. The fluorescence intensity in the plates was measured at 340 nm excitation and 665 & 620 nm emission by an Envision plate reader.
% is scaled to controls: 0 for no effect and ±100 for the full control effect; potency is read from the fitted curve at half-maximal effect.

Sequence of D(2) dopamine receptor (Homo sapiens) (P14416 whole entry, looked up): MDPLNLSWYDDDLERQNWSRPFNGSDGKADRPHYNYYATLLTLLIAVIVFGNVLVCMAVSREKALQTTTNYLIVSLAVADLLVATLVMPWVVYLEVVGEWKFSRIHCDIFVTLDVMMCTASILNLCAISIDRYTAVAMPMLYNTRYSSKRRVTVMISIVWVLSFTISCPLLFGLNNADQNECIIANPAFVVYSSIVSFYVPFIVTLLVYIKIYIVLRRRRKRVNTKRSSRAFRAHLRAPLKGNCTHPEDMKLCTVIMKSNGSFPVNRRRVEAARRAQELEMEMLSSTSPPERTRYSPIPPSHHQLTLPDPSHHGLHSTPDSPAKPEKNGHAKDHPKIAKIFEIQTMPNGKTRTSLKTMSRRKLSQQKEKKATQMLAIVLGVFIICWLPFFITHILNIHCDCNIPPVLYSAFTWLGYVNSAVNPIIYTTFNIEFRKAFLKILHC

| Structure (SMILES) | activity change, negative = inhibition | Potency |
| --- | --- | --- |
| CN(C)CCN(C)CCO | 1.1% (inactive) | – |
| NNC(=O)CP(=O)(c1ccccc1)c1ccccc1 | -1.45% [at 42.5 µM] (inactive) | – |
| C=CC(=O)OCC(C)OCC(C)OCC(C)OC(=O)C=C (stereo not given) | -0.64% (inactive) | – |
| CN(C)C(=O)Oc1cccc([N+](C)(C)C)c1 | 4.65% [at 42.5 µM] (inactive) | – |
| CCC(C)(CN(C)C)OC(=O)c1ccccc1 (stereo not given) | 4.76% [at 42.5 µM] (inactive) | – |
| CC(=O)OCC(=O)[C@@]1(O)CC[C@H]2[C@@H]3CCC4=CC(=O)CC[C@]4(C)[C@H]3C(=O)C[C@@]21C | -6.48% [at 42.5 µM] (inactive) | – |
| CO[Si](C)(OC)OC | 0.419% (inactive) | – |
| CN(C)c1ccc(SC#N)cc1 | -0.353% (inactive) | – |
| O=C(Cl)c1cc(C(=O)Cl)cc(C(=O)Cl)c1 | -14.8% (inactive) | – |
| CC(C)C[C@H]1C(=O)N2CCC[C@H]2[C@]2(O)O[C@](NC(=O)[C@@H]3C=C4c5cccc6[nH]c(Br)c(c56)C[C@H]4N(C)C3)(C(C)C)C(=O)N12 | 3.07% [at 42.5 µM] (inactive) | – |
| CCCCO | -3.22% (inactive) | – |
| CC(C)C(C)C | -10.9% (inactive) | – |
| CCOC(=O)/C=C(C)/C=C/C=C(C)/C=C/c1c(C)cc(OC)c(C)c1C | -8% [at 42.5 µM] (inactive) | – |
| C=CC(=O)OCCOc1ccccc1 | -0.175% (inactive) | – |
| CC(N=C(NC#N)Nc1ccncc1)C(C)(C)C (stereo not given) | 14.2% [at 42.5 µM] (inactive) | – |
| CC(=O)OC(C)C[N+](C)(C)C (stereo not given) | -11.3% [at 42.5 µM] (inactive) | – |
| CC[C@H]1OC(=O)[C@H](C)[C@@H](O[C@H]2C[C@@](C)(OC)[C@@H](O)[C@H](C)O2)[C@H](C)[C@@H](O[C@@H]2O[C@H](C)C[C@H](N(C)C)[C@H]2O)[C@](C)(O)C[C@@H](C)CN(C)[C@H](C)[C@@H](O)[C@]1(C)O | 0.203% [at 42.5 µM] (inactive) | – |
| O=C(O)c1ccccc1C(=O)OCc1ccccc1 | 5.39% (inactive) | – |
| Cc1ccc(C(=O)O)cc1[N+](=O)[O-] | 5.03% (inactive) | – |
| CCN(CC)C(=O)c1cc(S(=O)(=O)Cc2ccccc2)c(N2CCC(c3ccccc3)CC2)cc1N(CC)CCN(C)C | – | 21.4 µM (active) |

| Structure (SMILES) | activity change, negative = inhibition | Potency |
| --- | --- | --- |
| C/C=C(\C)C(C)=O | 7.35% (inactive) | – |
| CC(S)C(C)S (stereo not given) | 11.6% (inactive) | – |
| ClC(Cl)(Cl)c1ccc(C(Cl)(Cl)Cl)cc1 | 9.98% (inactive) | – |
| CC/C=C\CCCCCO | 1.06% (inactive) | – |
| CCCCCCCCCCCCCBr | 9.07% (inactive) | – |
| CN[C@H]1CC[C@@H](c2ccc(Cl)c(Cl)c2)c2ccccc21 | – | 15 µM (active) |
| CCN(Cc1cccc(S(=O)(=O)O)c1)c1ccc(C(=C2C=CC(=[N+](CC)Cc3cccc(S(=O)(=O)[O-])c3)C=C2)c2ccccc2)cc1 | 4.69% [at 42.5 µM] (inactive) | – |
| O=C(O)COC(=O)Cc1ccccc1Nc1c(Cl)cccc1Cl | 9.29% [at 42.5 µM] (inactive) | – |
| c1cc(CCCc2ccncc2)ccn1 | 7.56% (inactive) | – |
| CC(=O)OC(C(=O)c1ccccc1)c1ccccc1 (stereo not given) | -0.251% (inactive) | – |
| C/C=C/C=N/NC(=O)c1ccncc1 | -19.8% [at 42.5 µM] (inactive) | – |
| Cc1ccc(NC(=O)c2ccc(CN3CCN(C)CC3)cc2)cc1Nc1nccc(-c2cccnc2)n1 | 0.904% [at 42.5 µM] (inactive) | – |
| CCCCCCCOC(=O)c1ccc(O)cc1 | -23.1% (inactive) | – |
| CCOC(=O)[C@H](CCc1ccccc1)N[C@H]1CCc2ccccc2N(CC(=O)O)C1=O | -3.16% [at 42.5 µM] (inactive) | – |
| COc1cc(C(C)(C)C)c(O)c(C(C)(C)C)c1 | -18.6% (inactive) | – |
| N[C@@H](CS)C(=O)O | 0.788% (inactive) | – |
| O=C(O)c1cc(Br)c(O)c(Br)c1 | -0.14% (inactive) | – |
| NCCCOCCOCCOCCCN | -13.3% (inactive) | – |
| COc1cc(NC(C)CCCN)c2ncccc2c1 (stereo not given) | 2.36% [at 42.5 µM] (inactive) | – |
| CCCCCCOC(=O)CC(CC(=O)OCCCCCC)(OC(=O)CCC)C(=O)OCCCCCC | 12% (inactive) | – |
